Screening results (PubChem BioAssay)
T cruzi growth: inhibitors of T. cruzi proliferation; T. cruzi beta-gal in NIH3T3, GalScreen luminescence, 90 h; inhibition, % at 8.34 µM; actives 5.9% (n = 77,000);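 active = mean inhibition above about 93%, with at least 55% of replicates each passing it, limit read from the data, passing the limit was not always enough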
Pf Dd2 inh: blocks growth of Plasmodium falciparum Dd2 parasites | P. falciparum Dd2 growth, SYBR Green, 72 h; hits give low values | activity change, % at 10 µM | AID 1159554 | actives 2.3% (n = 94,000); in the data active = activity change below about -80%
C diff HTS: C. difficile growth inhibition | Clostridium difficile clinical isolate growth, OD600, 24 h; hits give low values | growth activity, negative = inhibition, % at 16 µg/mL (by protocol) | actives 0.25% (n = 86,000) | AID 1259249;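 active = mean growth activity at or below -80% and every replicate also at or below -80%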;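 also: 0% = DMSO wells and -100% = levofloxacin 16 µg/mL wells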
An asterisk follows results filed as active; . = no result shown; ! = a repeat was not active. Shown are actives, neighbours in structure and some others; about 6.7% of the full set was active somewhere.

SMILES	T cruzi growth	Pf Dd2 inh	C diff HTS
C[C@H]1CN([C@@H](C)CO)C(=O)c2cc(NC(=O)Nc3ccc(C(F)(F)F)cc3)ccc2O[C@@H]1CN(C)C(=O)Nc1cccc2ccccc12	-19	-95*	-3
COCC(=O)N1CC2(C1)[C@H](c1ccc(-c3ccc(F)cc3)cc1)[C@@H](CO)N2C(C)=O	.	-49	-4
COc1ccc(S(=O)(=O)N(C)C[C@H]2Oc3cc(C#CC4CCCCC4)ccc3S(=O)(=O)N([C@@H](C)CO)C[C@H]2C)cc1	80	-78	.
C[C@@H]1CN([C@@H](C)CO)C(=O)c2cc(C#CC3CCCCC3)cnc2O[C@H]1CN(C)S(=O)(=O)c1cccc(F)c1	.	-32	3
C[C@H]1CN([C@@H](C)CO)C(=O)c2cc(NC(=O)CCCCCC(=O)Nc3ccccc3N)ccc2O[C@@H]1CN(C)Cc1ccc2c(c1)OCO2	.	-74	-1
COc1ccc(NC(=O)N(C)C[C@@H]2Oc3ccc(NC(=O)Nc4ccc(F)cc4)cc3CC(=O)N([C@@H](C)CO)C[C@@H]2C)cc1	15	-3	1
C[C@H]1CN([C@@H](C)CO)C(=O)c2cccc(NC(=O)C3CC3)c2O[C@H]1CN(C)CC1CC1	.	1	1
C[C@H]1CN([C@@H](C)CO)S(=O)(=O)c2ccc(C#Cc3ccncc3)cc2O[C@@H]1CN(C)C(=O)C1CC1	66	-31	.
COCC(=O)Nc1ccc2c(c1)[C@@H]1C[C@H](CC(=O)NCc3ccc4c(c3)OCO4)O[C@@H](CO)[C@@H]1O2	4	13	-6
Cc1cccc(S(=O)(=O)N(C)C[C@@H]2OCc3ccccc3-c3c(n(C)c4ccccc34)C(=O)N([C@@H](C)CO)C[C@H]2C)c1	65	-82*	.
COc1cccc(CN2CC3(CCN(C(C)=O)CC3)c3c(n(C)c4cc(OC)ccc34)[C@H]2CO)c1	.	-38	-4
CNC[C@@H]1Oc2ncc(C#CC3CCCC3)cc2C(=O)N([C@@H](C)CO)C[C@@H]1C	96	-31	4
O=C(Nc1ccccc1)N1CCCCN2[C@H](CO)[C@H](c3ccc(C#Cc4ccccc4)cc3)[C@H]2C1	76	-48	-101*
C[C@@H]1CN([C@H](C)CO)C(=O)c2cc(N(C)C)ccc2O[C@H]1CN(C)S(=O)(=O)c1cccs1	1	37	-2
C[C@H]1CN([C@@H](C)CO)C(=O)c2cccc(NC(=O)CCCCCC(=O)Nc3ccccc3N)c2O[C@H]1CN(C)Cc1ccc(-c2ccccc2)cc1	.	-85*	-1
OC[C@@H]1[C@H](c2ccc(-c3cccnc3)cc2)[C@@H]2CN(Cc3ccccn3)CCCCN12	95	-45	-4
COc1ccc2c3c(n(C)c2c1)[C@@H](CO)N(C(=O)Nc1cccc(F)c1)CC31CN(Cc2nccs2)C1	.	-85*	-10
COc1cccc(C#Cc2ccc([C@@H]3[C@@H](CO)N(C(=O)C4CCC4)[C@H]3C#N)cc2)c1	90	-61	-3
COc1ccc(S(=O)(=O)Nc2ccc3c(c2)C(=O)N([C@@H](C)CO)C[C@@H](C)[C@@H](CN(C)C(=O)Nc2ccc(C(F)(F)F)cc2)OCCCC[C@H](C)O3)cc1	74	-87*	9
COc1ccc2c3c(n(C)c2c1)[C@H](CO)N(C(=O)Nc1ccc(F)cc1)CC31CCN(C(=O)c2ccc3c(c2)OCO3)CC1	.	-88*	-13
N#C[C@H]1[C@@H](c2ccc(C3=CCCCC3)cc2)[C@@H](CO)N1C(=O)Nc1ccccc1F	69	-17	-8
C[C@@H]1CCCCO[C@H](CN(C)C(=O)Nc2ccc(C(F)(F)F)cc2)[C@H](C)CN([C@@H](C)CO)C(=O)c2cc(NC(=O)Nc3ccccc3)ccc2O1	.	-82*	0
COc1ccc(NC(=O)N(C)C[C@H]2Oc3ccc(NS(=O)(=O)c4ccc(OC)cc4)cc3C(=O)N([C@@H](C)CO)C[C@H]2C)cc1	-20	-3	1
C[C@@H]1CCCCO[C@@H](CN(C)C(=O)Nc2cccc3ccccc23)[C@@H](C)CN([C@H](C)CO)C(=O)c2cc(NC(=O)Nc3ccc4c(c3)OCO4)ccc2O1	-12	-87*	-1
CN1C(=O)c2cc(NC(=O)C3CCOCC3)ccc2OC[C@@H]2O[C@@H](CC(=O)NC3CCCC3)CC[C@H]21	-9	14	1
SMILES	T cruzi growth	Pf Dd2 inh	C diff HTS
N#Cc1ccc(-c2ccc(C3[C@@H]4CN(C(=O)C5CCC5)C[C@H]3N4)cc2)cc1 (stereo not given in full)	.	-91*!	-1
COc1ccc(NC(=O)N(C)C[C@H]2Oc3ccc(NC(=O)Cn4cnnn4)cc3CC(=O)N([C@@H](C)CO)C[C@H]2C)cc1	-17	-43	-4
CN(C)C(=O)c1cccc(-c2cccc(-c3nc(C(=O)NC4CCCCC4)cc4c3[C@H](CCO)N([S@@](=O)C(C)(C)C)C4)c2)c1	78	-84*	.
COc1ccccc1NC(=O)N1CCCCN2[C@@H](CO)[C@@H](c3ccc(-c4cccc(C)c4)cc3)[C@@H]2C1	69	-83*	-80*
COc1ccc(NC(=O)Nc2ccc3c(c2)[C@H]2C[C@H](CC(=O)N4CCc5ccccc5C4)O[C@H](CO)[C@H]2O3)cc1	-29	-78	-2
CCC(=O)N(C)C[C@H]1Oc2ncc(-c3ccccc3F)cc2C(=O)N([C@@H](C)CO)C[C@H]1C	25	34	3
C[C@@H]1CN([C@@H](C)CO)C(=O)Cc2cc(NC(=O)NC3CCCCC3)ccc2O[C@H]1CN(C)C(=O)Nc1cccc2ccccc12	3	-92*	-14
C[C@H]1CN([C@@H](C)CO)C(=O)Cc2cc(N(C)C)ccc2O[C@H]1CN(C)Cc1ccc2c(c1)OCO2	1	23	3
CCCN(C)C[C@@H]1OCCCC[C@H](C)Oc2ccc(NC(=O)c3ccccc3)cc2C(=O)N([C@H](C)CO)C[C@@H]1C	65	.	0
C[C@@H]1CCCCO[C@H](CN(C)C(=O)Nc2cccc3ccccc23)[C@H](C)CN([C@H](C)CO)C(=O)c2cc(NC(=O)Cc3ccccc3)ccc2O1	.	-84*	-2
COc1ccc2c3c([nH]c2c1)[C@@H](CO)N(CC1CCOCC1)CC31CN(C(=O)C2CCOCC2)C1	.	40	-1
CN(C)C(=O)c1cccc(-c2ccc([C@@H]3[C@H]4CN(C(=O)C5CCCC5)CCCCN4[C@H]3CO)cc2)c1	80	18	-9
COCCNC(=O)C[C@@H]1CC[C@H]2[C@@H](COC[C@H](O)CN2Cc2cccc(-c3ccncc3)c2)O1	84	9	6
CCS(=O)(=O)NCC[C@@H]1CC[C@H](NC(=O)Cc2ccccn2)[C@@H](CO)O1	14	27	.
Cc1cccc(CN(C)C[C@@H]2Oc3ncc(-c4cccc(C(F)(F)F)c4)cc3C(=O)N([C@H](C)CO)C[C@@H]2C)c1	84	-14	31
O=C(c1ccc(F)cc1)N1CC(=O)N2[C@@H](CO)[C@H](c3ccc(-c4cccnc4)cc3)[C@@H]2C1	.	12	4
